Compound activity from PubChem.
This is a sample that favours compounds with a hit; in the whole collection about 12% have one here.
NS1 function inh – blocks influenza NS1 protein function | Potency, µM (series often up to 46.1 µM), for inactives: at the highest dose activity, positive = more growth | actives 0.4% (n = 270,000) | AID 2326; calls by dose curve; also: actives are rising curves; nearly all actives have a fitted effect of over 50% in size
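Recovery from NS1-induced slow growth read by OD600 in budding yeast switched to galactose assay medium (pH 6.0, -URA) at 1:100 dilution. Compound 23 nl per well; the matching strain lacking NS1 serves as control.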
HCV inhibitor – HCV inhibition; actives 3.4% (n = 340,000); Huh7.5.1 HCVcc-Cre infection, luciferase reporter, 44 h; Potency, µM (top dose mostly 41.8 µM), without a hit: at the top dose activity change, negative = inhibition, actives largely listed as inhibitors; also: % is scaled to controls: 0 for no effect and ±100 for the full control effect
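A cell-based infection assay in which seeded cells (1,000 per well) receive test compound after 4 h, are inoculated with HCVcc-Cre at approximately 0.5 moi, and are incubated 44 h before luminescence detection.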
SARS PLP yeast – SARS-CoV PLP inhibition in yeast; Potency, µM (highest dose often 32.9 µM), for the others: at the highest dose activity, positive = growth rescue, hits mostly activators; S. cerevisiae expressing SARS-CoV PLpro, growth rescue; AID 485353; actives 0.19% (n = 330,000); calls by dose curve; also: 0% is about no effect; nearly all actives have a fitted effect of over 55% in size
Pf growth 48h – P. falciparum growth inhibition at 48 hours (one generation); actives 5.9% (n = 310,000); Potency, µM (doses to about 28.7 µM), for inactives: at the highest dose activity change, negative = inhibition, hits mostly inhibitors; AID 504832; P. falciparum luciferase growth in erythrocytes, 48 h; also: % is scaled to controls: 0 for no effect and ±100 for the full control effect
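Erythrocytes infected with P. falciparum carrying an integrated firefly luciferase reporter (2% hematocrit, 0.1% parasitemia final) were exposed to compounds in RPMI 1640 with 0.5% Albumax at 37 C, 5% CO2. Growth inhibition was scored as reduced luminescence.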
AMA1-RON2 inh – AMA1-RON2 (P. falciparum) interaction inhibition; AlphaScreen AMA1-biotinylated RON2 peptide binding; Potency, µM (highest dose often 58.2 µM), without a hit: at the top dose activity change, negative = inhibition, actives largely listed as inhibitors; actives 0.2% (n = 360,000); AID 720542;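 also: 0% = vehicle wells and -100% = peptide control; nearly all actives have a fitted effect of over 45% in size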
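AMA1 (3D7) with his tag at 25 nM final met compounds first, then biotinylated RON2 peptide at 25 nM; detection used donor plus acceptor beads, 10 µg/mL apiece, read by AlphaScreen after 30 min at room temperature.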
Pf growth 96h – P. falciparum growth inhibition at 96 hour, primary screen for plastid delayed-death inhibitors; actives 6.9% (n = 320,000); Potency, µM (series often up to 28.7 µM), for inactives: at the top dose activity change, negative = inhibition, hits mostly inhibitors; P. falciparum luciferase reporter growth, 96 h; also: % is scaled to controls: 0 for no effect and ±100 for the full control effect
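P. falciparum expressing integrated firefly luciferase, in erythrocytes at 2% hematocrit, 0.05% parasitemia, incubated with compounds 96 h at 37 C, 5% CO2. Growth inhibition read as loss of luminescence; two-generation exposure targets delayed-death apicoplast inhibitors.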
The depositor's hits bear a star; ? = inconclusive; · = not tested or not shown; ! = not confirmed by another sample; [ ] = dose if it differs, or a comment. Unless noted, calls follow the shape of the dose curve; as a rule, active = well fitted curve in the direction sought with a large enough effect; inconclusive = small, poorly fitted or top-dose-only effect, or another doubt; inactive = no such curve, though single readings can be large; an effect the other way counts as inactive or inconclusive. Potency is read from the fitted curve at half-maximal effect.

SMILES | NS1 function inh | HCV inhibitor | SARS PLP yeast | Pf growth 48h | AMA1-RON2 inh | Pf growth 96h
COc1ccnc(N2CCN(c3ccc(Cl)cc3)CC2)c1C#N | -9% | 32µM* | -1% | 24% | 11% | 103%
C=CCN(Cc1ccc(OC)c(OC)c1)C(=O)c1cc2cc(F)ccc2[nH]1 | -20% | ? | -3% | ? | -4% | ?
CSc1nc(NCc2ccco2)c2c3c(sc2n1)CN(C)CC3 | 3% | · | 0% | 2.9µM* | · | -3%[5.75 µM]
O=C(O)CCCN1C(=O)C2C3C=CC(C2C1=O)C1C(=O)N(CCCC(=O)O)C(=O)C31 (stereo unspecified) | 8% | 9% | 2% | 7% | -9% | 20%
Cc1c(OCC(=O)NC2CC(C)(C)NC(C)(C)C2)ccc2c3c(c(=O)oc12)CCC3 | -11% | ? | -1% | ? | -4% | ?
COc1ccc(C2CC(c3ccc(OC)cc3OC(C)=O)=NN2C(=O)c2ccccc2)cc1 (stereo unspecified) | 7% | -49% | -2% | 0%[0.00184 µM] | -10% | ?
CCOC(=O)c1cnc2ccc(C(=O)OC)cc2c1Nc1ccc2c(c1)OCCO2 | 0% | ? | 1% | ? | 1% | 10µM*
Cc1ccccc1C(=O)c1cccn1CC(=O)NCCCN1CCc2ccccc2C1 | · | 5% | 2% | ? | -3% | 32%
COc1ccc(C2/C=C\CN(C(=O)c3ccc(C)cc3)[C@H](Cc3ccccc3)C(=O)N2Cc2ccc(F)cc2)cc1 (stereo partly specified) | -8% | -12%[8.37 µM] | -3% | 4.1µM* | -3% | 4.1µM*
Cc1cc2c(s1)c1c(n2C)C(=O)N(Cc2ccccc2F)C1 | · | · | -1% | ? | · | ?
COc1ccc(CNCc2ccncc2)cc1OC | -3% | 9% | 4% | ? | 9% | 10µM*
CCOc1nc(Nc2ccc(OC)c(Cl)c2)nc(N2CCN(c3ccc(OC)cc3)CC2)n1 | 6% | 10µM* | 17% | · | ? | ?
COc1ccc(O)c(/C=N/Nc2nc3ccccc3[nH]2)c1 | 12% | 4% | 0% | 1.9µM* | ? | 2%
COc1cc2c(cc1OC)/C(=C/C(=O)c1ccccc1F)NCC2 | -7% | -5% | -5% | -10% | -12% | 0%
CCCCN1C(=O)NC(c2ccc(OC)cc2)C(C(=O)OCc2ccccc2)=C1C (stereo unspecified) | -6% | ? | 1% | ? | 9% | 5.2µM*
CCCC(=O)NC(c1ccccc1)c1c(O)ccc2ccccc12 (stereo unspecified) | 8% | ? | 2% | 0% | 0% | 11%
COC(=O)CN(c1cccc(OC)c1)S(C)(=O)=O | -10% | -11% | 14% | 7% | -2% | 5.9µM*
Cc1ccc([N+](=O)[O-])cc1N=C(c1ccc([N+](=O)[O-])cc1)N1CCOCC1 | 6% | 5% | -4% | ? | -3% | 8.3µM*
Cc1ccc(NC(=O)CSCC(=O)N2CCN(Cc3ccc4c(c3)OCO4)CC2)cc1 | 5% | · | 18% | -1% | -3% | ?
COc1ccc(C(C)=O)cc1CN1C(=O)NC2(CCCCCCC2)C1=O | · | ? | -6% | 32% | 6% | 8%
O=C(C1CC(=O)N(c2ccccc2)C1)N1CCN(c2ccccc2)CC1 (stereo unspecified) | 20% | 15% | 4% | 5% | 16% | 81%
CCOC(=O)c1sc(NC(=O)c2cccc(S(=O)(=O)N3CCN(C)CC3)c2)cc1C | -5% | ? | 6% | 2.3µM* | -9% | -9%
CC(C)(C)NC(=S)NC(C)(C)C | -2% | 14% | 0% | 34% | -5% | 3%
Cc1cc(C)n2nc(S(=O)(=O)NC(C)(C)C)nc2n1 | · | 7% | 4% | 20% | 22% | -21%
COc1cc2cc3c(N)c(C(=O)Nc4sc(C)c(C)c4C#N)sc3nc2cc1OC | 16% | -6% | 1% | ? | 3% | 12µM*
SMILES | NS1 function inh | HCV inhibitor | SARS PLP yeast | Pf growth 48h | AMA1-RON2 inh | Pf growth 96h
COc1ccc2[nH]c(C)c(CCNCc3cn(C)c4ccccc34)c2c1 | · | ? | 5% | 8.3µM* | ? | 5.2µM*
COc1cc(OC)cc(C(=O)O/N=C(\N)c2cccc(C)c2)c1 | -7% | 11µM* | 0% | ? | 34% | 7%
COc1cc(/C=N/Nc2nc3ccccc3[nH]2)ccc1O | -2% | 7% | -10% | 0.83µM* | 14% | ?
CCOC(=O)N1CCN(C(=O)CN(c2ccccc2OC)S(=O)(=O)c2ccc(C)cc2)CC1 | -3% | 10% | 2% | ? | 16% | 12µM*
Cc1[nH]c2ccccc2c1/C=N/Nc1nc(Nc2ccc(F)cc2)nc(N2CCOCC2)n1 | 12% | 8.9µM*! | -9% | 4.1µM* | 35% | 2.6µM*
CC1CN(C2=Nc3cccc4cccc2c34)CC(C)O1 (stereo unspecified) | · | -1% | 4% | 41% | 0% | -4%
COc1cccc(/C=N/NC(=O)C(=O)N2CCCCCC2)c1O | -10% | 16% | 6% | -5% | 76% | 50%
CN(C)c1ccc(C(=C2C=CC(=[N+](C)C)C=C2)c2c(O)c(S(=O)(=O)[O-])cc3cc(S(=O)(=O)O)ccc23)cc1 | · | · | · | ? | · | 6µM*
O=C(NC1CCCCC1)C(c1ccccc1)N(Cc1ccco1)C(=O)Cn1cnc2ccccc21 (stereo unspecified) | -18% | -9% | 3% | 3.7µM* | -1% | 81%
CCOC(=O)c1cc(-c2ccccc2)sc1NC(=O)c1cc(OC)c(OC)c(OC)c1 | 21% | ? | 19% | 20% | 5% | ?
Cc1c(C)c(C)c2[nH]c(-c3ccc4c(c3)OCO4)nc2c1C | -32% | ? | -6% | 2.3µM* | 0% | 2.1µM*
Cc1cc([N+](=O)[O-])cc2c1NC(=O)C2(O)N1CCCC(C)C1 (stereo unspecified) | 1% | -9% | -2% | -10% | -6% | 177%
Cc1c(C(=O)N2CCC[C@H]2CO)oc2c(F)cccc12 | 9% | -17% | 3% | 22% | 0% | 15µM*
COc1ccc(C(=O)CSc2[nH]c(=O)cc(C(F)(F)F)c2C#N)cc1 | -4% | -10% | -1% | ? | -6% | -5%
Cc1ccc(C(=O)OC(C)CN2C(C)CCCC2C)cc1 (stereo unspecified) | 1% | 5% | -1% | -2% | -3% | 2%
COc1cccc(C2=NC(C)(C)NC(c3ccccc3O)C2)c1 (stereo unspecified) | -9% | -29% | -8% | 9.3µM* | -18% | 0%
